Source: PubChem
Most compounds without a hit are left out; they make up all but 2.5% or so of the library.
CRFR2-BP ag = CRF-BP/CRF-R2 complex agonism | HEK293 CRF-R2/CRF-BP, calcium dye fluorescence (FLIPR); percent of saturating CRF peptide response | hit rate 0.46% among 350,000 | activation, % at 13.2 µM;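 active means activation of at least 50%, plus an integration ratio under a set limit after plate pattern correction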;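 further: plate controls were neutral control wells without compound for no effect and CRF at EC100 for full effect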
iPSC survival up = increases survival of single human iPS cells. hiPSC single-cell survival, ATPlite luminescence; 100% = ROCK inhibitor wells, 0% = DMSO. survival enhancement, % at 20 µM. hit rate 0.044% among 360,000. AID 602274; in the data active means survival enhancement above about 18%;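 further: cells exposed to compounds for 16 hours before the ATP read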
CRFR2-BP antag = antagonists of CRF-binding protein/CRF-R2 receptor complex; HEK293 CRF-R2/CRF-BP, CRF-induced calcium fluorescence; inhibition, % at 11.8 µM; hit rate 0.59% among 350,000; AID 588475;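 active means inhibition of the ligand-induced calcium signal above about 50% at the single tested concentration, limit read from the data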
SKN-1 inh = inhibitors of C. elegans SKN-1. C. elegans VP596 Pgst-4::GFP/RFP ratio, acrylamide-induced, 24 h. inhibition, % at 21.8 µM. hit rate 0.49% among 360,000;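 active means interference check ratio from 0.5 to 1.5 plus GFP to RFP signal ratio inhibition reaching or exceeding a fixed threshold, cut at about 30% in these data, passing the limit was not always enough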
H9c2 protect = modulators protecting cardiomyocytes from myocardial damage. AID 588492. H9c2 cardiomyocytes, H2O2 injury protection, ATPLite, 2 h. protection from H2O2 cell death, % at 20 µM. hit rate 0.63% among 360,000;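 active means compounds giving at least 50% protection of heart cells from peroxide-induced death in the single-dose screen, raw or plate-pattern-corrected value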;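 further: 0% = DMSO wells with peroxide and 100% = DMSO wells without peroxide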
H9c2 TAG inh = reduces triacylglycerol accumulation in H9c2 cells; hit rate 0.66% among 230,000; inhibition, % at 12.5 µM; Nile Red lipid (TAG) fluorescence; cells loaded with 200 µM oleic acid;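 active means pattern-corrected inhibition of lipid staining of at least 50% with the nuclear-stain viability signal not falling by more than 50%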;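 further: 0% = DMSO wells and 100% = triacsin C control wells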
An asterisk follows results filed as active; / = no result shown.

SMILES	CRFR2-BP ag	iPSC survival up	CRFR2-BP antag	SKN-1 inh	H9c2 protect	H9c2 TAG inh
Nc1nc(SCC(=O)NC2CCCCCC2)[nH]c(=O)c1-c1ccccc1	-1	6	13	-1	3	/
CCCNC(=O)N(C)C[C@@H]1Oc2cc(Br)ccc2S(=O)(=O)N([C@@H](C)CO)C[C@H]1C	0	8	-14	1	20	-3
CCCCC(=O)NC(c1ccc(N(CC)CC)cc1)c1ccc2cccnc2c1O (stereo unspecified)	0	0	19	-3	52*	/
COc1ccccc1NC(=S)N(CCCN1CCOCC1)Cc1cccs1	-5	1	-6	1	5	-7
O=C(NCC(=O)N(Cc1cccs1)C(C(=O)NC1CCCC1)c1cccnc1)c1ccco1 (stereo unspecified)	2	2	-31	33	8	-26
Clc1ccc(SCc2cc(-c3ccccc3)on2)cc1	3	4	20	49*	-14	12
CC1(Cc2ccc3c(c2)OCO3)NC(=O)NC1=O (stereo unspecified)	-3	-1	56*	13	-3	10
Cc1ccc(-c2cc(C(=O)OCC(=O)NC3CC3)c3ccccc3n2)cc1	1	0	-2	24	-7	1
CC(C)CC1Nc2ncnc(N3CCN(c4ccccc4)CC3)c2N(Cc2ccc(Br)cc2)C1=O (stereo unspecified)	0	-2	-6	8	-2	20
Cc1nc2cc(NC(=O)N3CCN(c4ccccn4)CC3)ccc2o1	2	2	-32	6	0	/
COc1ccc(N2C(=O)c3cccc4c(N(C)CCO)ccc(c34)C2=O)cc1	77*	0	-57	-23	13	-27
CC(C)C[C@H](NC(=O)OC(C)(C)C)C(=O)N/N=C/C1=Cc2ccccc2OC1C (stereo partly specified)	0	2	-42	6	3	/
Cc1ccc(C(=O)OCC(=O)Nc2sccc2C(N)=O)cc1NC(=O)c1ccco1	1	2	-1	-6	94*	-8
COc1ccc(CC(N)c2csc(NC(=O)Nc3ccccc3C(C)(C)C)n2)cc1 (stereo unspecified)	/	-4	/	9	8	40
O=C(CCN1CCCCCC1)Nc1ccccc1F	-2	3	-26	49*	4	2
CCOC(=O)[C@]12CCC=C1N(Cc1ccccc1)C(=O)[C@H](CC(=O)NCc1cccc(C(F)(F)F)c1)C2	/	1	/	25	/	/
Nc1ccc2cc3[nH]c4cc(N)ccc4c3nc2c1	175*	-4	-130	-193	-9	-132
O=C1OC(c2ccccc2)(c2cc(Br)ccc2O)c2ccccc21 (stereo unspecified)	-1	-1	-10	6	-18	-65
Cn1cc([C@@H]2C[C@H]3CN(Cc4cccc(Cl)c4)C(=O)[C@]34CCCN24)c(-c2ccccc2)n1	-2	-1	8	-1	3	0
CCCn1c(NC(=O)c2ccc(Cl)c(S(=O)(=O)N3CCCC3)c2)nc2ccccc21	1	-2	-8	9	61*	-26
Cc1ccc(C(=O)Nc2nnc(-c3ccco3)o2)cc1C	1	-2	51*	3	20	40
O=C(N/N=C/c1ccc(Cl)cc1)c1cc(-c2cccnc2)nc2ccccc12	0	0	-1	-2	-3	47
O=C(O)CCc1nc2ccccc2c(=O)[nH]1	0	0	-5	3	0	0
CCC1(c2ccccc2)NC(=O)N(CC(=O)Nc2ccc(OC)nc2)C1=O (stereo unspecified)	93*	0	-62	-2	5	2
O=c1[nH][nH]c2c(N=Cc3ccccc3O)ccc(F)c12	5	0	10	42*	5	/
SMILES	CRFR2-BP ag	iPSC survival up	CRFR2-BP antag	SKN-1 inh	H9c2 protect	H9c2 TAG inh
Cc1ccc(N2CCN(/N=C/c3ccncc3)CC2)cc1	-1	0	-6	9	-17	-36
COc1cc(/C=C(\C#N)C(=O)Nc2cc(C(F)(F)F)ccc2Cl)ccc1OCC(=O)Nc1cccc(C(F)(F)F)c1	11	-1	-7	1	1	/
CC(=O)Nc1cccc(N/C(N)=N/c2nc(C)cc(C)n2)c1	-1	-1	13	12	2	-2
COc1ccc(N2CCN(C(=O)c3cc(=O)c4cc(C)c(C)cc4o3)CC2)cc1	-1	0	111*	1	0	/
C=CCOc1ccccc1C1C2=C(CC(C)(C)CC2=O)Nc2c1c(=O)n(C)c(=O)n2C (stereo unspecified)	-1	10	-20	-1	-2	-10
Nc1nc(-c2ccccc2)c(-c2ccccc2)n1N	4	-1	-30	5	-2	/
O=C(NCc1ccncc1)C1Cc2c(-c3ccccc3Oc3ccccc3)ccnc2O1 (stereo unspecified)	/	2	/	1	1	-16
C=CCn1c(COc2ccccc2OC)nc2ccccc21	-1	0	3	-5	-5	-22
O=C(NCc1ccccc1F)C(c1ccccc1)c1ccccc1	-4	0	30	11	-1	/
CCN(CC)Cc1cc(O)c(CN(CC)CC)cc1O	8	-1	-7	1	55*	-8
Cc1ccc(-c2cc(C(=O)NCc3ccccn3)c3ccccc3n2)cc1C	-3	-2	111*	24	5	/
CCN(CC)c1ccc(C(=O)O)cc1	2	0	-3	-1	4	/
COc1cccc(C(C2C(=O)CC(C)(C)CC2=O)C2C(=O)CC(C)(C)CC2=O)c1	-2	3	14	6	1	/
Cc1ccc(/C=C2\SC(=S)N(CCCC(=O)NNC(=O)c3ccccc3O)C2=O)cc1	-1	0	-17	20	55*	2
Cn1cccc1/C=C1\SC(=S)N(NC(=O)c2cccc(Cl)c2)C1=O	1	2	9	38*	8	/
CC(=O)N1CCN(c2ccc(NCc3ccccc3)cc2)CC1	-2	-3	7	38*	1	9
COc1ccc(C2CC(c3cccs3)=NN2C(=S)Nc2ccccc2)cc1OC (stereo unspecified)	2	-2	30	-16	5	/
CCCCCCCCN1C(=O)[C@H](CC(=O)NCCC(C)C)C[C@@]2(C(=O)OC)CCCCC=C12	/	0	/	-2	/	/
COc1cc(C=C2C(=O)c3ccccc3C2=O)cc(OC)c1OC	1	0	88*	22	-2	-24
N#Cc1c(-c2ccco2)cc(-c2cccnc2)nc1N	1	0	-3	26	87*	/
